Test results reported in PubChem BioAssay AID504753 (Sanford-Burnham Center for Chemical Genomics, 2011).
Out of some 2,400 compounds screened, about 820 (34%) were called active.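 How the source made its calls: active means inhibition of at least 50% at 20 µM in any single replicate; inactive means the rest.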 Only a sample is shown.

What follows are molecules tested on glucose-6-phosphate dehydrogenase-6-phosphogluconolactonase (PfGluPho), Plasmodium falciparum 3D7 (assay: PfG6PD inhibitors, hit retest, confirmation, biochemical, fluorescence intensity, single concentration (AID 504753;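 further: 0% = DMSO with substrate and 100% = DMSO lacking glucose-6-phosphate substrate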)). Details: recombinant PfGluPho, NADPH-diaphorase-resazurin fluorescence; at 20 µM; hits give high values.

Row | Compound | inhibition
1 | COc1ccc(-n2c(C)cc(C(=O)CSc3nnc(-c4cccs4)o3)c2C)cc1 | 14.3% (inactive)
2 | CCc1c(C)sc(NC(=O)c2cccs2)c1C(N)=O | 16.4% (inactive)
3 | O=C(Nc1ccc(OC(F)(F)F)cc1)c1ccc2c(c1)no[n+]2[O-] | 10.5% (inactive)
4 | COc1cccc(C(=O)Nc2nnc(S(=O)(=O)N(C)c3ccccc3)s2)c1 | 73.6% (active)
5 | Cc1cc(Nc2ccc(Br)cc2)nc2ccccc12 | -14% (inactive)
6 | Cc1ccc(/C=C/C(=O)Nc2ccc([N+](=O)[O-])c(NC(=O)/C=C/c3ccc(C)o3)c2)o1 | 65.5% (active)
7 | S=c1[nH]nc(-c2cc(-c3ccccc3)n[nH]2)n1/N=C/c1c2ccccc2cc2ccccc12 | -2.97% (inactive)
8 | Cc1nc(N2CCOCC2)sc1C(=O)NN | 27.4% (inactive)
9 | S=C(NN=Cc1ccccn1)Nc1ccccn1 | 39.7% (inactive)
10 | CCOC(=O)C1=C(c2ccc(OC)cc2)C(=O)c2ccccc2C1=O | 82.8% (active)
11 | COC(=O)CCCC1=CC2=CC(=O)C(C)(OC(=O)c3cccs3)C(=O)C2=CN1CC(C)C (centres undefined) | 2.11% (inactive)
12 | O=C(Nc1ccc(F)cc1)c1cc2c(s1)CCCC2 | 15.8% (inactive)
13 | O=C(Nc1nnc(S(=O)(=O)N2CCOCC2)s1)c1cccc(Br)c1 | 60.9% (active)
14 | O=C(/C=C/c1ccco1)Nc1ccc(Oc2ccccc2)cc1 | -1.92% (inactive)
15 | Cc1cccn2c(CN(C)C3CCCc4ccccc43)c(C(=O)N3CCOCC3)nc12 (centres undefined) | 34.2% (inactive)
16 | COc1ccc(OCc2n[nH]c(=S)n2N)cc1 | 46.2% (inactive)
17 | OCCN1CCN(C(=S)c2ccc(-c3ccccc3)cc2)CC1 | 50.8% (active)
18 | Oc1ccc(N=Cc2c(O)ccc3ccccc23)cc1 | 2.98% (inactive)
19 | O=[N+]([O-])c1c(NCCO)cc(Sc2nc3ccccc3s2)c2nonc12 | 68.6% (active)
20 | O=C1OC(Oc2ccc(Br)cc2)(c2ccccc2)c2ccccc21 (centres undefined) | -21.5% (inactive)
21 | COCCNC(=O)Nc1ccc2nc(-c3ccco3)c(-c3ccco3)nc2c1 | 34.8% (inactive)
22 | Cc1ccc(-c2nc3ccc(Cl)cn3c2Cc2ccccc2)cc1 | 16% (inactive)

Row | Compound | inhibition
23 | COc1cc(C(=S)NCc2ccccc2)cc(Br)c1O | 39.6% (inactive)
24 | CCc1c(C)[nH]c(=S)c(C#N)c1C | 46% (inactive)
25 | O=[N+]([O-])c1ccc(C=Nc2ccc(Cl)cc2Cl)s1 | 4.17% (inactive)
26 | C=CCc1ccccc1OCC(=O)N/N=C/c1ccccc1OCC | 55.4% (active)
27 | O=C(N/N=C\c1cccc(Br)c1)c1ccccc1-n1cccc1 | 32% (inactive)
28 | COc1cc(C2CC(=O)N3CN(Cc4ccccc4)CSC3=C2C#N)ccc1OCc1ccccc1 (centres undefined) | 15.1% (inactive)
29 | CCN(CC)c1ccc2oc(=O)c(C)nc2c1 | 97.5% (active)
30 | CCSc1nnc(NC(=O)c2ccc(C)cc2)s1 | 75.1% (active)
31 | O=c1[nH]c2ccccc2n2c(-c3ccccc3)nnc12 | 102% (active)
32 | O=[N+]([O-])c1ccc(N2CCN(c3ccc(O)cc3)CC2)c(Cl)c1 | 8.94% (inactive)
33 | O=C(Nc1ccc(S(=O)(=O)N2CCOCC2)cc1)c1ccc2ncsc2c1 | 12.6% (inactive)
34 | Nc1ccc2[nH]c(=S)sc2c1 | 35.6% (inactive)
35 | Oc1c(CN2CCOCC2)ccc(CN2CCOCC2)c1O | 31.4% (inactive)
36 | Cc1ccc(C(=O)/C=C/c2c(C)nn(-c3ccccc3)c2Cl)cc1 | -5.72% (inactive)
37 | O=C(CN1CCN(c2ccc(O)cc2)CC1)Nc1cc(S(=O)(=O)N2CCOCC2)ccc1Cl | 50% (active)
38 | COc1ccc(OCc2nnc3n2N=C(c2ccccc2)C(CC(=O)O)S3)cc1 (centres undefined) | 66.8% (active)
39 | COC(=O)c1sc(=S)n(-c2ccccc2)c1N | 17% (inactive)
40 | O=C(CN1CCN(c2ccc(O)cc2)CC1)Nc1ccc(-c2ccccc2)cc1 | 22.2% (inactive)
41 | COc1cccc(C(=O)Nc2nnc(S(=O)(=O)N3CCCCC3)s2)c1 | 76.5% (active)
42 | COC(=O)CCc1sc(Nc2ccc(Br)cc2)nc1-c1ccc(OC)cc1 | -3.8% (inactive)
43 | O=C(Nc1sc2c(c1C(=O)O)CCC2)c1ccccc1F | 33.8% (inactive)
44 | Cc1ccc(NC(=O)Cn2sc3ccccc3c2=O)cc1 | 107% (active)

Row | Compound | inhibition
45 | N#Cc1ccccc1-n1c(N)c(C(=O)N2CCCC2)sc1=S | 31% (inactive)
46 | Clc1ccc2c(c1)C1=C(C(c3ccncc3)O2)C(c2ccc(Br)cc2)n2ncnc2N1 (centres undefined) | 42.4% (inactive)
47 | C#CCOCCOCCOCCNc1nc(N2CCN(C(=O)CCCCCCCCCCNC(=O)Cn3cc(CCCCCN)nn3)CC2)nc(N2CCN(C(=O)CCCCCCCCCCNC(=O)[C@H](CO)n3cc(CCCSC)nn3)CC2)n1 | -12.8% (inactive)
48 | CN1c2ccc(C=O)c3c(C=O)ccc(c23)N(C)C1(C)C | 20.6% (inactive)
49 | C=C1c2cccc(OC)c2O[C@H](C(=O)OCC)[C@@H]1CCCCCC | -4.41% (inactive)
50 | Cn1c(-c2sccc2OCc2cccc(C(F)(F)F)c2)n[nH]c1=S | 52.9% (active)
51 | CCOc1ccc(-n2c(N)c(C(=O)NCC3CCCO3)sc2=S)cc1 (centres undefined) | 24.8% (inactive)
52 | COCCN1C=C2C(=O)C(C)(OC(=O)C3CCCC3)C(=O)C=C2C=C1c1ccsc1 (centres undefined) | 29.9% (inactive)
53 | CCOc1cccc(/C=N/N2C(=O)CSC2=S)c1O | 10.3% (inactive)
54 | CCOC(=O)c1sc(NC(=O)CSc2nc(C)cc(C(F)(F)F)n2)c(C#N)c1C | 29.8% (inactive)
55 | Cc1cc(N)n2nc(-c3ccc(C(C)(C)C)cc3)cc2n1 | 29.4% (inactive)
56 | O=C1/C(=C\c2ccc([N+](=O)[O-])cc2)CS(=O)(=O)C/C1=C/c1ccc([N+](=O)[O-])cc1 | 56.5% (active)
57 | c1ccc(-c2cn3c(n2)CCc2ccc4cccnc4c2-3)cc1 | 56.4% (active)
58 | COc1ccc(C(=O)Nc2ccccc2C(=O)N/N=C/c2ccc(O)c(OC)c2)cc1 | 26.4% (inactive)
59 | S=c1[nH]nc(-c2cc(-c3ccsc3)n[nH]2)n1-c1ccccc1 | 12.6% (inactive)
60 | O=c1c2c(nc3cc(-c4cccc(Cl)c4)[nH]n13)CCCC2 | 41.6% (inactive)
61 | Cn1c(CCC(=O)OCC(=O)NCc2ccccc2Cl)nc(=O)c2ccccc21 | 37.4% (inactive)
62 | Nc1ccc(-c2nnc(-c3ccc(-c4ccccc4)cc3)o2)cc1 | 15.4% (inactive)
63 | O=C1C=CC(=O)N1c1ccc(N2CCCCC2)cc1 | 63.8% (active)
64 | CC(C)(C)NC(=O)COc1ccc(CNc2ccc3[nH]c(=O)[nH]c3c2)cc1 | 66.8% (active)
65 | Oc1c(C=Nc2cccc3nsnc23)ccc2ccccc12 | 27.2% (inactive)
66 | COc1cccc(C(=O)Nc2nnc(S(=O)(=O)N3CCOCC3)s2)c1 | 81% (active)

Row | Compound | inhibition
67 | COc1ccc(Cl)cc1-n1c(=S)sc2c(=O)n(-c3ccc(F)cc3)c(SCC(=O)O)nc21 | 34.5% (inactive)
68 | CN1CCN(c2ccc(NC(=O)c3ccc4c(c3)OCCO4)cc2Cl)CC1 | 17.7% (inactive)
69 | Cc1ccc2nc(-c3ccc(Br)cc3)cn2c1 | 40.1% (inactive)
70 | CCOc1ccccc1Nc1ccc2nonc2c1[N+](=O)[O-] | 45.4% (inactive)
71 | COc1ccc(Nc2cc(Sc3ccc(OC)cc3)ncn2)cc1 | 26.3% (inactive)
72 | O=C(Nc1nnc(S(=O)(=O)N2CCCCCC2)s1)c1cccc(Br)c1 | 55.3% (active)
73 | O=C(CSc1cccc2cccnc12)N/N=C/c1cccnc1 | 15.1% (inactive)
74 | COc1c(O)ccc2c1CN1CCc3cc4c(cc3C1C2)OCO4 (centres undefined) | 71.4% (active)
75 | NC(=O)c1c(Nc2nc3c(F)cccc3s2)sc2c1CCCC2 | 2.29% (inactive)
76 | COc1ccc(CCn2c(NN=C3CCCC3)nc3c2c(=O)[nH]c(=O)n3C)cc1 | 61.9% (active)
77 | Cc1cccc(C(=O)Nc2nnc(S(=O)(=O)N3CCCCCC3)s2)c1 | 52.1% (active)
78 | CCC(=C/c1sc2ccc3ccccc3c2[n+]1C)/C=C1\Sc2ccc3ccccc3c2N1C | -4.66% (inactive)
79 | O=C(COc1ccccc1)Nc1nonc1NC(=O)COc1ccccc1 | 19.8% (inactive)
80 | Cc1c(-c2ccccc2)n[nH]c1C(=O)N=Nc1c(O)[nH]c2ccccc12 | 38.1% (inactive)
81 | Cc1ccc(-c2cn3cc(C)ccc3n2)cc1 | 40.7% (inactive)
82 | Nc1ccc2nc3c(=O)[nH]c(=S)[nH]c3nc2c1 | 23.1% (inactive)
83 | Cc1nc([N+](=O)[O-])nn1C12CC3CC(CC(Br)(C3)C1)C2 | 26.5% (inactive)
84 | CCN1CCCC1CNC(=O)c1ccc2c(c1)NC(=O)/C(=C\c1ccccc1F)S2 (centres undefined) | 110% (active)
85 | O=C(CSc1nnc(SCc2ccc(Cl)cc2)s1)N/N=C/c1ccccc1Cl | 30.5% (inactive)
86 | O=C(NC1=CC(=O)c2ccccc2C1=O)c1ccccc1 | 51.5% (active)
87 | CSc1n[nH]c(=S)n1N | 19.9% (inactive)
88 | Cc1cccc(-n2c(N)c(C(=O)N3CCN(C)CC3)sc2=S)c1 | 45.5% (inactive)

Row | Compound | inhibition
89 | Cc1ccc(OCC(=O)Nc2ccccc2Sc2ccc(Cl)cc2)c([N+](=O)[O-])n1 | 40.8% (inactive)
90 | Cn1c(-c2ccco2)nc2cc3ccccc3cc21 | 22.1% (inactive)
91 | CCOc1ccccc1/C=N/NC(=O)CNC(=O)COc1ccccc1 | 104% (active)
92 | CC1=CC(C)(C)Nc2ccc(OC(=O)CN3C(=O)C4CCCCC4C3=O)cc21 (centres undefined) | 12.7% (inactive)
93 | Cc1ccnc(-n2sc3ccccc3c2=O)n1 | 54.5% (active)
94 | CC(C)(C)c1nnc(NC(=O)C2c3ccccc3Oc3ccccc32)s1 | 27.4% (inactive)
95 | COc1ccc(-c2nn(-c3ccccc3)cc2/C=N/Nc2ccccn2)cc1OC | 20.9% (inactive)
96 | COc1cccc(NC(=O)NCc2ccc(F)cc2)c1 | -14.2% (inactive)
97 | O=C(Nc1nc(-c2ccncc2)cs1)C1COc2ccccc2O1 (centres undefined) | 52.1% (active)
98 | O=c1oc2ccccc2cc1-c1cn(-c2ccccc2)c(=S)[nH]1 | 18.8% (inactive)
99 | O=C(CCn1nnc2ccccc21)OCC(=O)c1ccc([N+](=O)[O-])cc1 | 12.8% (inactive)
100 | CCc1cc(C(N)=O)c(NC(=O)c2ccc(OC)cc2)s1 | 16% (inactive)
101 | Cc1ccc2nc(-c3cccc(Br)c3)cc(C(=O)Nn3cnnc3)c2c1 | 27.5% (inactive)
102 | COCCNC(=S)Nc1cc(S(=O)(=O)N2CCOCC2)ccc1N1CCCCC1 | 44.5% (inactive)
103 | COc1ccc(CC(=O)NCC(=O)N/N=C/c2cc(Br)ccc2OC)cc1 | 70.9% (active)
104 | Cc1cc(Nc2ccc(Cl)cc2)nc(N2CCOCC2)n1 | 11.2% (inactive)
105 | COc1ccc(C(=O)Nc2cc(C)c(NC(=O)c3ccccc3OC)cn2)cc1 | 15.4% (inactive)
106 | COc1ccc2c(c1)c(=Cc1ccc(N(C)C)cc1)c1cc(-c3ccccc3)[n+](C)n12 | 74% (active)
107 | COc1cc(OC)c(C(=O)Nc2ccc(N(C)C)cc2)cc1OC | 15.6% (inactive)
108 | COc1ccc(Cl)cc1NC(=O)CN(C)C(=O)CCCc1c[nH]c2ccccc12 | 27.2% (inactive)
109 | Cn1sc(=O)c2cc(S(=O)(=O)NC3CC3)ccc21 | 40% (inactive)
